ELG1 genotox – inducers of genotoxicity in HEK293T ELG1-luciferase cells. hit rate 1.3% among 330,000. Potency, µM (series often up to 46 µM), for the others: at the top dose activity change, positive = activation, actives largely listed as activators. HEK293T ELG1-luciferase reporter, luminescence, 16 h; further: % of control where 0% means no effect; nearly all actives have a fitted effect of over 60% in size
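HEK293T cells expressing luciferase-tagged ELG1 were treated with compound or DMSO for 16 hr at 37°C. Luciferase activity was then read after 30 min with ONE-Glo at room temperature; rising signal flags genetic stress.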
SMN2 splice enh – enhancers of SMN2 splice variant expression; AID 1458; HEK293 SMN2-luciferase splicing reporter, luminescence, 30-36 h; hit rate 2.8% among 210,000; Potency, µM (doses to about 46.1 µM), inactives show at the highest dose activity change, positive = activation, actives largely listed as activators; further: % of control where 0% means no effect; nearly all actives have a fitted effect of over 55% in size
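qHTS luciferase splicing reporter: luminescence rises when SMN2 exon 7 is included in transfected HEK293 cells. Compound exposure lasted 30-36 h at 37C, with 4.5 mM final sodium butyrate as control, followed by a ONE-Glo read.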
FLuc modulator – inhibits or activates purified firefly luciferase, miR-21 counter-screen. P08659. purified FLuc, Km substrates, luminescence inhibition. Potency, µM (doses to about 57.5 µM), for the others: at the highest dose activity change, negative = inhibition, actives largely listed as inhibitors. hit rate 6.9% among 360,000. AID 588342;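 further: plate controls were vehicle for no effect and reference inhibitor for full effect; nearly all actives have a fitted effect of over 55% in size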
Target sequence (P08659 whole entry, looked up): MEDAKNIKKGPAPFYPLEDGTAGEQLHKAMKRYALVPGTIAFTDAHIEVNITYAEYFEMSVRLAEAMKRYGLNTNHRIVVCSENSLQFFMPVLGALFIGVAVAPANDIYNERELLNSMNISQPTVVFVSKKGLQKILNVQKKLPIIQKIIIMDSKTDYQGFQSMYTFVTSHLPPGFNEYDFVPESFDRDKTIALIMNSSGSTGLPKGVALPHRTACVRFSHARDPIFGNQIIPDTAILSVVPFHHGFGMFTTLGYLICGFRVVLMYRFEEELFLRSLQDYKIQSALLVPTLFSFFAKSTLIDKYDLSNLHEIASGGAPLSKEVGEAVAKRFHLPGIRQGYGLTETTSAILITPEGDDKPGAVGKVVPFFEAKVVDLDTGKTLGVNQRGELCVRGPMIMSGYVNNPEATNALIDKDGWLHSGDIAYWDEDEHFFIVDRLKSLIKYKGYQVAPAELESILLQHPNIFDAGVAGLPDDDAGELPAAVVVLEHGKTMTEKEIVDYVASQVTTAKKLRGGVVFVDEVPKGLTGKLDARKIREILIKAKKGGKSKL
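Purified P. pyralis luciferase, 10 nM final, with Km-level 10 uM D-luciferin and 10 uM ATP in 50 mM Tris acetate pH 7.5, 10 mM Mg acetate, 0.01% Tween-20, 0.05% BSA; 6-point qHTS titration about 60 µM downward; luminescence read.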
p53 reactivator – mutant p53 re-activation in reporter cells; Potency, µM (doses to about 92.2 µM), for the others: top-dose activity change, positive = activation, usual class: activators; hit rate 0.063% among 320,000; H1299 p53-A138V BP100-luciferase reporter, luminescence, 24 h; AID 504706; further: % of control where 0% means no effect; nearly all actives have a fitted effect of over 45% in size
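p53-null H1299 cells stably carrying temperature-sensitive p53-A138V and a BP100-luciferase reporter were pinned with compounds (4-point, 1:5 series) and held 24 hrs at 37 deg C. Luminescence was read 10 min after detection reagent.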
NPC1 promoter act – activators of NPC1 promoter. Huh7 NPC1 promoter luciferase reporter, 24 h. hit rate 2.4% among 320,000. Potency, µM (top dose mostly 9.22 µM), without a hit: at the top dose activation, hits mostly activators; further: % of control where 0% means no effect; nearly all actives have a fitted effect of over 60% in size
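Quantitative HTS used a cell-based reporter: Huh7 cells stably bearing the NPC1 promoter upstream of luciferase were treated with compounds for 24 h, and promoter activation was read as luminescence.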
Rab9 prom act – activates the Rab9 promoter | Huh7 Rab9 promoter-luciferase reporter, luminescence, 24 h | hit rate 2.8% among 320,000 | Potency, µM (doses to about 9.22 µM), for inactives: at the top dose activation, negative = inhibition, actives largely listed as activators; further: % of control where 0% means no effect; nearly all actives have a fitted effect of over 60% in size
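Measured in stably transfected Huh7 cells bearing a Rab9 promoter–luciferase construct: 24 h compound treatment at 37 °C, followed by luminescence detection.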
* hit, by the source's call; ? = inconclusive; / = not tested or not shown; [ ] = another dose, or the depositor's remark. Hits are enriched below; roughly 7.4% of the tested compounds scored in any of these assays. The call rests on the fitted dose curve; in most records, active means well fitted curve in the direction sought with a large enough effect; inconclusive means small, poorly fitted or top-dose-only effect, or another doubt; inactive means no such curve, though single readings can be large; an effect the other way counts as inactive or inconclusive. Potency means the concentration at half of the fitted maximal effect.

SMILES | ELG1 genotox | SMN2 splice enh | FLuc modulator | p53 reactivator | NPC1 promoter act | Rab9 prom act
Cc1ccccc1CNCCCSc1nnnn1C | / | / | 0% | / | / | /
CCc1ccc(NC(=O)CSc2nc(=O)n(CCCN(C)C)c3c2CCC3)cc1 | 0% | / | 5% | -8% | -2% | -10%
COc1ccc(Nc2nnc(SCC(=O)Nc3ccc4[nH]c(=O)[nH]c4c3)s2)cc1 | 6% | / | 2.4µM* | -3% | 3% | 11%
CCN(CC)c1ccc(C2Nc3cccc4cccc(c34)N2)cc1 | 3% | / | 11µM* | ? | 29% | 23%
CN(C)c1ncc2nc(-c3ccc(F)cc3)c(=O)n(CCC#N)c2n1 | / | 7% | / | / | / | /
C/C=C/C=C/C(=O)N1CC2(CC(c3cccc(NC(=O)CCCCC)c3)=NO2)C[C@H]1C(N)=O (stereo not given in full) | -3% | / | -17% | -2% | -3% | -1%
N#Cc1ccccc1NC(=O)C(=O)NCC(c1cccnc1)N1CCc2ccccc21 (stereo not given) | / | / | -2% | / | / | /
COc1ccc(C(=O)COc2ccc(C)cc2NC(C)=O)cc1 | ? | / | -9% | 25% | 3.5µM* | 1.3µM*
CC(C)n1cnnc1SCC(=O)Nc1cccnc1Cl | -3% | / | / | 4% | / | /
O=c1c2ccccc2nnn1CSc1ccccc1F | ? | 10µM* | 2.7µM* | ? | 1.3µM* | 0.89µM*
Cc1noc(/C=C/c2nn(C)cc2Cl)c1[N+](=O)[O-] | -25% | / | ? | -13% | -4% | 1%
CCOC(=O)N1CCN(C(=O)c2ccc3nc(N4CCC(C)CC4)sc3c2)CC1 | 1% | -11% | ? | 0% | 19% | 23%
O=C(N/N=C(\c1ccccc1)c1cccnc1)c1cccc(F)c1 | 16µM* | / | -5% | ? | -13% | -37%
Cc1cc(C)cc(NC(=O)Nc2ccc(N3CCCCC3)cc2)c1 | ? | / | 2.7µM* | 25% | 3.5µM* | 4µM*
Cc1nc2ccccn2c1C(=O)N/N=C/c1cc(C)n(-c2ccc(Br)cc2)c1C | -1% | -46% | 12µM* | 1% | -4% | -1%
Cc1cc(C(=O)CSc2n[nH]c(N)n2)c(C)n1-c1ccc(F)cc1 | 15% | -12% | 19µM* | ? | ? | ?
COc1ccc(C2=NS(=O)(=O)N(C)C(C(=O)N3CCc4ccccc4C3)=C2)cc1OC | -10% | / | -5% | 0% | -11% | -25%
CC(=O)O[C@](C)(CCC=C(C)C)C1CC=C(C)CC1 (stereo not given in full) | / | 10% | / | / | / | /
CCN1/C(=C\C(=S)Nc2ccccc2)Sc2ccccc21 | ? | ? | 13µM* | 9% | ? | 2.8µM*
Cc1ccc(-c2c(C(=O)N3CCN(c4cccc(C)c4C)CC3)oc(=O)c3ccccc23)cc1 | / | 8% | -1% | / | / | /
COc1cccc(CNc2ncnc3onc(-c4ccc(F)cc4)c23)c1 | / | / | -6% | / | / | /
CCCn1nnc(NC(=O)c2ccc(Cl)cc2Cl)n1 | 9.2µM* | 88% | 19µM* | ? | 3.2µM* | 3.2µM*
CCOC(=O)c1cnc2c(-c3ccccc3)cnn2c1C | 8.2µM* | 11µM* | 1.9µM* | 6% | 2.5µM* | 1.6µM*
CCOc1ccc(NC(=O)C(C)Sc2nccn2C)cc1 (stereo not given) | 16% | / | -2% | 9% | -5% | 16%
COc1cccc(/C=N/NC(=O)c2ccc3nc[nH]c3c2)c1O | -2% | / | 19µM* | 6% | 4% | -3%
SMILES | ELG1 genotox | SMN2 splice enh | FLuc modulator | p53 reactivator | NPC1 promoter act | Rab9 prom act
COC(=O)/C=C1/SC(=NC(=O)c2ccc(OC)cc2)NC1=O | 3% | / | 27µM* | 1% | 0% | 1%
CCCCCCCC[N+](CCCCCCCC)(CCCCCCCC)CCCCCCCC | / | -62% | / | / | / | /
Cc1c(Cl)cccc1NC(=O)CSc1ncc2c(n1)-c1ccccc1N(C)S2(=O)=O | / | / | 4% | / | / | /
CC(=O)Cc1nsc(NC(=O)c2ccc(-c3ccccc3Cl)o2)n1 | ? | 11µM* | 11µM* | 14% | 4% | 8%
O=C(Nc1cccc(-c2nn[nH]n2)c1)c1ccc(Cl)s1 | 1% | / | 15µM* | -5% | -1% | 5%
COc1ccc(C)cc1NC(=O)C1CCC(CNc2c(N3CCOCC3)c(=O)c2=O)CC1 (stereo not given) | -1% | 8% | 1% | -1% | -1% | -7%
CCn1cc(C(=O)NCc2ccc(OC)cc2)c(=O)c2ccc(C)nc21 | 1% | / | -11% | 9% | -2% | -3%
O=C(/C=C/Nc1ccccc1Br)c1ccccn1 | / | ? | 0.076µM* | / | / | /
O=C(Nc1ccc(-c2nnc(-c3ccccc3)o2)cc1)C(F)(F)F | ? | / | ? | ? | 1.6µM* | 1.3µM*
Cc1ccccc1C(=O)Nc1nc2c(C)csc2c(=O)s1 | 3% | / | 1% | 0% | -2% | -6%
O=C(/C=C/c1cccs1)Nc1ccncc1 | 18% | 15% | 13µM* | ? | 16% | 27%
CCc1cc2c(SCC(=O)c3cccs3)ncnc2s1 | 23µM* | ? | -12% | ? | 22% | 7%
Cc1ccc(-c2noc(Cn3cc(S(=O)(=O)N4CCCC4)ccc3=O)n2)cc1 | 11% | / | 24µM* | ? | 10% | 1%
CCOc1ccc(C(=O)NCCc2ccc3c(c2)OCCO3)cc1 | -7% | -6% | ? | 0% | 8% | 11%
Oc1ccc2ccccc2c1C=Nc1ccc(N2CCOCC2)cc1 | -5% | 26% | 6µM* | 6% | 1% | 11%
COc1ccc(-c2[nH]c(-c3ccccc3)nc2SCC(=O)NC2CCCC2)cc1 | 1% | -6% | -4% | -3% | 0% | -5%
